# From PubChem
# Peg3 promoter – Peg3 promoter activity inhibition. HeLa PEG-Prom luciferase reporter, luminescence, overnight. inhibition, % at 20 µM. 360,000 tested, 1.7% active;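 active means inhibition of at least 50% at 20 µM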
# ABHD5 PLIN5 PPI – inhibitors of human ABHD5-perilipin-5 interaction; inhibition, % at 4 µM; Split G. princeps luciferase complementation, luminescence, 4 h; 360,000 tested, 0.78% active; Q00G26+Q8WTS1;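 active means inhibition above the mean inhibition across every tested compound plus 3 SD, cut at about 22% in these data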;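 further: 0% = DMSO only wells and the 100% control is not disclosed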
# EWS-Fli block – EWS/Fli transcriptional activity inhibition | AID 651661 | 350,000 tested, 0.67% active | inhibition, % at 12.6 µM | A673 NR0B1-luciferase reporter, viability-normalised;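 active means mean inhibition of at least 50% after viability correction, with every replicate also passing that limit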;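 further: firefly luciferase signal divided by Alamar Blue viability fluorescence both relative to DMSO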
# Shn3 3UTR inh – reduces Shn3 3'UTR luciferase signal in osteoblasts | AID 588674 | Clone20 osteoblast Shn3 3'UTR firefly luciferase, 24 h | 360,000 tested, 0.52% active | inhibition, % at 12.5 µM;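 active means mean inhibition of at least 75% with every replicate also reaching 75%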;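 further: 0% = median of neutral control wells and 100% = pilot-screen positive control compound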
# MITF TRPM1 inh – MITF TRPM1 promoter inhibition in SK-MEL-5 cells. SK-MEL-5 TRPM1 promoter luciferase, 24 h. inhibition, % at 12.5 µM. 330,000 tested, 0.83% active. AID 488899;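 active means mean inhibition across replicates of 60% or more, whatever share of single replicates reaches that level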
# PAX8 inh HTS – lowers PAX8-driven luciferase in RMG-I cells. RMG-I TPO-luciferase reporter, SteadyGlo, 24 h. inhibition, % at 12.6 µM. 360,000 tested, 1.2% active. AID 652154;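 active means mean replicate inhibition at least 60% with every replicate also reaching 60%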;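 further: luciferase light reporting Pax8 driven TPO promoter activity; plate controls were median of neutral control wells for no effect and mitoxantrone controls for full effect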
# ABHD5 PLIN5 conf – confirmation of human ABHD5-PLIN5 interaction inhibitors; inhibition, % at 4 µM; AID 651612; 2,200 tested, 67% active; biochemical ABHD5-PLIN5 interaction, luminescence; shares compounds with ABHD5 PLIN5 PPI; in the data active means inhibition above about 23%;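 further: 0% = DMSO vehicle wells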
# HNF4 counter – active in HNF4 split-luciferase counter-screen for ABHD5-PLIN5 inhibitors | shares compounds with ABHD5 PLIN5 PPI | 2,200 tested, 77% active | inhibition, % at 4 µM | HNF4 dimerization, luminescence, biochemical;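 active means mean inhibition across replicate wells exceeding the computed hit threshold, cut at about 13% in these data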;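 further: light from luciferase halves that rejoin when HNF4 fusion proteins dimerize; 0% = DMSO only wells and the 100% control is not given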
# Target sequence (P41235 whole entry, looked up, the tested form may be a part): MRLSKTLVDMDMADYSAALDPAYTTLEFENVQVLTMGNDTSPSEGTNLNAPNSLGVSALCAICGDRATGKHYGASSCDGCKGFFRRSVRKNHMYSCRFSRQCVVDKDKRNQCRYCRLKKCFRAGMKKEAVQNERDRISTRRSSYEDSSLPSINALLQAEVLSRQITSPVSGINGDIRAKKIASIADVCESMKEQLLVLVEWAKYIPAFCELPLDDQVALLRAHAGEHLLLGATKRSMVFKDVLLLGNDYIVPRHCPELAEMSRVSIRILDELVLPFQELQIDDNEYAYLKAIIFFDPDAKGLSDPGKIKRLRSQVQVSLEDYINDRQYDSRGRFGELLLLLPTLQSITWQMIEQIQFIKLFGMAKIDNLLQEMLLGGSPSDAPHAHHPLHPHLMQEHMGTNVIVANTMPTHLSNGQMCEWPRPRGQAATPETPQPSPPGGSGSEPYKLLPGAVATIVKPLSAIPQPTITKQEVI
# * hit, by the source's call; · = no result shown. The list is not random: actives were taken first. Their share in the collection is about 3%.
SMILES,Peg3 promoter,ABHD5 PLIN5 PPI,EWS-Fli block,Shn3 3UTR inh,MITF TRPM1 inh,PAX8 inh HTS,ABHD5 PLIN5 conf,HNF4 counter
CCC(=O)N(C)C[C@H]1Oc2cc(-c3cccc(C#N)c3)ccc2S(=O)(=O)N([C@H](C)CO)C[C@H]1C,·,·,14,·,·,·,·,·
CC[n+]1c(/C=C(\C)SC)sc2ccccc21,5,-7,1,-15,10,·,·,·
COCC(=O)N1CC2(CN(Cc3cccnc3)C2)c2c(n(C)c3cc(OC)ccc23)[C@@H]1CO,·,·,0,·,·,·,·,·
COc1cc(/C=C/c2[nH]c(=O)[nH]c(=O)c2[N+](=O)[O-])ccc1OCCC(C)C,-3,-1,10,-12,-5,-13,·,·
Cc1ccccc1S(=O)Cc1ccc(C(=O)N2CCN(C(=O)c3ccco3)CC2)o1 (stereo not given),-5,75*,1,-11,5,-13,-2,-3
CC(C)(C)NC(=O)C(c1ccncc1)n1c(=O)c(-c2ccco2)nc2ccccc21 (stereo not given),·,48*,2,·,·,-16,44*,14*
COCc1cn(CC[C@H]2CC[C@H](NC(=O)Nc3ccc(Cl)cc3)[C@@H](CO)O2)nn1,·,·,2,·,·,-9,·,·
O=C(/C=C/c1cccc(O)c1)c1cccnc1,2,47*,2,-12,0,-2,70*,64*
Cc1sc2nc(SCC(=O)Nc3c(C)n(C)n(-c4ccccc4)c3=O)n(C)c(=O)c2c1C,16,24*,·,9,6,16,0,0
O=C(O)C[C@@H]1C[C@@H]2c3cc(NC(=O)C4CCC4)ccc3O[C@@H]2[C@H](CO)O1,·,·,·,·,·,-15,·,·
CC(=O)N1CCN(c2nc(-c3ccco3)c3c(c2C#N)CC(C)(C)SC3)CC1,-3,35*,·,11,-6,·,21,18*
CCC(C)Oc1ccc(/C=C/c2[nH]c(=O)[nH]c(=O)c2[N+](=O)[O-])cc1OC (stereo not given),2,35*,10,8,-13,9,77*,72*
Cc1ccc(-c2cc(C(F)F)nc(S(C)(=O)=O)n2)cc1,98*,25*,-6,70,34,35,45*,51*
O=C(c1ccccc1F)N1CCCc2ccccc21,18,1,-6,16,10,8,·,·
OCCN=c1cc(-c2ccccc2)oc2ccc(Cl)cc12,-127,2,·,-34,-59,·,·,·
O=C(NC1CC1)c1sc2cc(Cl)ccc2c1Cl,-356,10,-47,-49,-113,-182,·,·
O=C(COc1ccccc1-c1ccccc1)N/N=C/c1cccc2ccccc12,27,1,·,12,53,·,·,·
O=C1c2ccccc2NC(c2ccc(-c3ccc(F)cc3)o2)N1O (stereo not given),-256,38*,-80,-109,-73,-172,14,13*
C=CCn1cccc(/C=C/C(=O)c2ccc(C(C)(C)C)cc2)c1=S,102*,46*,·,75,3,21,75*,90*
O=C(NCc1ccco1)c1nc2nc(-c3cccs3)cc(C(F)(F)F)n2n1,20,13,·,-1,13,-87,·,·
Cc1ccc(S(=O)(=O)N2C[C@H]3n4c(=O)ccc(=O)n4C[C@H](OC(=O)NCC4CCCCC4)[C@@]3(O)C2)cc1,94*,26*,40,-14,·,73*,63*,45*
COc1ccc(S(=O)(=O)Nc2ccc3c(c2)C(=O)N([C@@H](C)CO)C[C@H](C)[C@@H](CN(C)S(=O)(=O)c2cccs2)OCCCC[C@@H](C)O3)cc1,·,·,3,·,·,2,·,·
COc1ccc(C(=O)/C=C/c2ccccc2)c(OC)c1,68*,26*,-82,-80,-29,·,42*,28*
